# High-throughput results: PubChem BioAssay, National Center for Advancing Translational Sciences (NCATS)
# IL1B secr inh: blocks inflammasome-driven IL-1 beta release. THP-1 LPS/ATP IL-1B secretion, AlphaLISA, 16 h; active compounds read low. activity change, % at 57.5 µM. 4.7% of 360,000 active. AID 743279; in the data active = activity change below about -50%; inconclusive = mostly about -30% to -49%
#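 Secreted IL-1B measured by AlphaLISA bead assay after 16 h compound exposure of THP-1 cells; compounds (final up to 57.5 uM) added 1 h before LPS (250 ng/mL) and ATP (1.25 mM) stimulation; lower signal means less secretion.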
# HT1080NT lethal: kills 2HG-producing HT-1080-NT fibrosarcoma cells; Potency, µM (doses to about 46.1 µM), inactives show at the highest dose activity, negative = less viability, hits mostly cytotoxic; HT-1080-NT fibrosarcoma viability, CellTiter-Glo ATP luminescence, 48 h; 1.6% of 360,000 active;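 also: NT is the 2HG producing partner of a matched IDH1 knockdown line; potency is read from the fitted curve at half-maximal effect; 0% = DMSO-treated cells and -100% = media-only wells without cells; nearly all actives have a fitted effect of over 55% in size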
#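 HT-1080-NT fibrosarcoma cells (2HG-overproducing), 750 cells/well in RPMI with 5% FBS, dosed after 2 h and incubated 48 h at 37C. CellTiter-Glo luminescence normalized to DMSO and no-cell wells; concentration-response curves fitted and classed.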
# TDP1 cell noCPT: qHTS for Inhibitors of human tyrosyl-DNA phosphodiesterase 1 (TDP1): qHTS in cells in absence of CPT. AID 686978, 2013. DT40 Tdp1-/- hTDP1 cells, no CPT, ATP luminescence, 48 h. 15% of 420,000 active. Potency, µM (series often up to 46.2 µM), without a hit: at the top dose activity change, negative = growth inhibition, most hits filed as inhibitors; also: potency is read from the fitted curve at half-maximal effect; nearly all actives have a fitted effect of over 55% in size
#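 Compound effects on proliferation are scored in DT40 Tdp1-/-;hTDP1 cells in the absence of CPT. ATP levels (CellTiter-Glo luminescence) are recorded after a ≥48 hr, 37 °C incubation.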
# HT1080 IDH1KD tx: HT-1080 IDH1 knockdown cell toxicity (counter line). HT-1080 IDH1 knockdown viability, ATP luminescence, 48 h. AID 686971. Potency, µM (highest dose often 46.1 µM), for inactives: at the top dose activity, negative = toxicity, usual class: cytotoxic. 2% of 360,000 active;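 also: potency is read from the fitted curve at half-maximal effect; 0% = DMSO wells and -100% = cell-free medium wells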
#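 Luminescent ATP read-out (CellTiter-Glo, 10 min at room temperature) after 48 h compound exposure at 37 °C gave viability of IDH1-knockdown HT-1080 cells. Activity was normalised to DMSO and cell-free wells, then fitted as concentration-response curves.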
# DT40 TDP1 CPT: growth inhibition of DT40 Tdp1-/-;hTDP1 cells with camptothecin (screen for TDP1 inhibitors) | chicken DT40 Tdp1-/-;hTDP1 cells + 20 nM CPT, ATP luminescence, 48 h | Potency, µM (doses to about 46.2 µM), without a hit: top-dose activity change, negative = growth inhibition, usual class: inhibitors | 12% of 420,000 active; also: potency is read from the fitted curve at half-maximal effect; nearly all actives have a fitted effect of over 55% in size
#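 Cell growth measured by CellTiter-Glo luminescence after a minimum 48 h, 37 C compound exposure with 20 nM CPT in Tdp1-knockout DT40 cells stably expressing hTDP1, seeded 400/well; qHTS titration format.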
# ALOX12 inh: blocks human arachidonate 12S-lipoxygenase | P18054 | purified 12hLO, xylenol orange hydroperoxide absorbance | Potency, µM (titrated, usually from 108 µM), inactives show top-dose activity change, negative = inhibition, actives largely listed as inhibitors | 1.1% of 580,000 active | AID 1671190; also: potency is read from the fitted curve at half-maximal effect
# Target sequence (P18054 whole entry, looked up): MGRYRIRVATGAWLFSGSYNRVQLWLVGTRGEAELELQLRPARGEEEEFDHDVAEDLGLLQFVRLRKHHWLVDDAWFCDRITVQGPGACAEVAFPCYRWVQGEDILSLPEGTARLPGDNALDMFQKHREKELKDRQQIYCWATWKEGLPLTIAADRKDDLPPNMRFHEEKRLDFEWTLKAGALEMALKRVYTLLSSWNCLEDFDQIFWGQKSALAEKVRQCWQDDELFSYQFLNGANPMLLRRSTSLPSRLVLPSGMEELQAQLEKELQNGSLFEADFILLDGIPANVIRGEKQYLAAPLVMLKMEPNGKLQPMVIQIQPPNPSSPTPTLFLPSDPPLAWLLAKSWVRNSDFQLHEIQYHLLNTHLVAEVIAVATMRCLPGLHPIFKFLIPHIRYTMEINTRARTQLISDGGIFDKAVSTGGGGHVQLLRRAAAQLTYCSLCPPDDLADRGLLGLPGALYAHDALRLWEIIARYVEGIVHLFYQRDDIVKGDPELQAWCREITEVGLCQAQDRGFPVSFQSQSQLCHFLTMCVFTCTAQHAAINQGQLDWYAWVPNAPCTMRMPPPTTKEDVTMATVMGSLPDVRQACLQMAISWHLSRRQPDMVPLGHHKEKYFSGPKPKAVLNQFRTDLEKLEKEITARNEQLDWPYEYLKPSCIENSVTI
#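 Purified human 12hLO at 150 nM in 25 mM Hepes, 0.01% Triton X-100, pH 7.0, preincubated 15 min at room temperature with compound. Reaction started with 40 uM arachidonic acid, 30 min at room temperature. Hydroperoxide measured by Fe-xylenol orange, 573/405 nm absorbance ratio.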
# Active calls of the source: *; ? = inconclusive; / = no result shown; [ ] = remark or other dose. Many of the other results were omitted from the sample, so hits are more common in it than they were. Unless noted, calls follow the shape of the dose curve; as a rule, active = well fitted curve in the direction sought with a large enough effect; inconclusive = small, poorly fitted or top-dose-only effect, or another doubt; inactive = no such curve, though single readings can be large; an effect the other way counts as inactive or inconclusive. Unless noted, % is scaled to controls: 0 for no effect and ±100 for the full control effect.
SMILES,IL1B secr inh,HT1080NT lethal,TDP1 cell noCPT,HT1080 IDH1KD tx,DT40 TDP1 CPT,ALOX12 inh
O=C(Nc1nc(-c2ccncc2)cs1)c1ccc(S(=O)(=O)N2CCCCC2)cc1,/,/,/,/,/,-3.2%
O=C(CCN1CCCCC1)c1ccc2c(c1)OCCO2,-86.3*,?,15.8µM*,5.62µM*,20.6µM*,-29.9%
O=C(CSc1nc(Nc2ccc(F)cc2)c2ccccc2n1)c1ccc(F)cc1,/,/,?,/,?,-10.6%
CSc1ccccc1-c1cnc(NC(C)=O)cn1,-26.0,?,-47.2%,21.5%,2.59µM*,2.7%
COc1cc(-c2cc(-c3nnco3)c3ccccc3n2)cc(OC)c1OC,?,-15.9%,7.31µM*,-16.6%,?,0.0%
COc1ccc(C2c3ccc4ccccc4c3Oc3ncn(CCCO)c(=N)c32)cc1OC (configuration not stated),-55.5*,7.31µM*,20.6µM*,5.17µM*,?,-3.5%
CN1CCN(CC(O)(c2ccc(Cl)cc2)c2ccc(Cl)cc2)CC1,-85.3*,18.4µM*,20.6µM*,20.6µM*,?,?
Cn1nc(C(F)(F)F)c(-c2cccc(C(F)(F)F)c2)c1NC(=O)CSCC(=O)O,-18.2,3.0%,5.9%,-4.0%,-3.2%,0.0%
COc1ccc(CCNC(=S)Nc2ccc(C)cc2C)cc1,0.0,1.2%,?,5.2%,?,?
O=C(NCCCN1CCCCCC1)C(c1ccccc1)C1CCCCC1 (configuration not stated),/,/,16.4µM*,/,?,3.1%
O=C(NC1CCCCC1)N(CCO)Cc1cc2cc3c(cc2[nH]c1=O)OCCO3,7.1,11.1%,?,1.8%,?,0.0%
Cc1cc(N2CCNC[C@@H]2C)ccc1N1C[C@@H](C)O[C@@H](C)C1,/,/,/,/,/,-8.5%
COCCn1cnc2ccc(-c3ccccc3Oc3ccccc3)nc2c1=O,/,/,/,/,/,12.6%[176 µM]
CCOC(=O)c1c(S(=O)(=O)NCC(=O)N2CCOCC2)c(C)n(C)c1C,/,/,/,/,/,16.6%
Cc1ccc(C)n1Cc1ccccc1Cl,-5.7,-1.9%,-12.8%,-6.8%,2.4%,159.3%
CC(C)(C)C(=O)Cn1c(=N)n(Cc2ccccc2Cl)c2ccccc21,-27.0,-10.7%,25.9µM*,-20.9%,25.9µM*,?
O=C(NCc1ccccn1)c1ccc2c(=O)n(CCc3ccccc3)c(=O)[nH]c2c1,0.0,20.9%,?,-10.3%,20.6µM*,5.9%
CNC(=O)NC(=O)C(C)n1cnc2c1c(=O)n(C)c(=O)n2C (configuration not stated),/,/,/,/,/,4.5%
COc1nc(C#N)nc(N2CCCC2)n1,/,/,15.8µM*,/,?,/
Cc1cnc(/C=C/c2ccc(N(C)C)cc2)cn1,/,/,2.82µM*,/,3.16µM*,/
COc1cccc(CC2(CO)CCCN(Cc3c(C)cc(C)cc3-n3cccn3)C2)c1 (configuration not stated),-9.9,?,14.6µM*,?,20.6µM*,-24.0%
COc1ccc([C@H]2C[C@@H](n3cc(-c4ccc(F)cc4)nn3)[C@H](O)CN2C(=O)C2CCCCC2)cc1,-19.8,-19.4%,8.2µM*,-11.6%,?,2.8%
O=C(CSc1nc(-c2ccc(F)cc2)[nH]c1-c1ccc(F)cc1)Nc1ccc2c(c1)OCCO2,/,/,10.3µM*,/,10.3µM*,2.1%
COc1cc(C(C)=O)ccc1Oc1ncnc2c1cnn2-c1ccc(C)c(C)c1,-12.5,0.0%,14.6µM*,7.4%,11.6µM*,-0.2%
Cc1ccc2oc(C(=O)Nc3ccc(S(=O)(=O)N4CCCC(C)C4)cc3)cc(=O)c2c1 (configuration not stated),/,/,8.2µM*,/,16.4µM*,-15.6%
SMILES,IL1B secr inh,HT1080NT lethal,TDP1 cell noCPT,HT1080 IDH1KD tx,DT40 TDP1 CPT,ALOX12 inh
CCC(=O)NC(c1ccc(OC)c(OC)c1)c1nccc2cc(OC)c(OC)cc12 (configuration not stated),/,/,/,/,/,32.1%
Cn1c(=O)c2c(ncn2CCNC2=NCCCC2)n(C)c1=O,/,/,/,/,/,-41.6%
COc1ccccc1N1CCN(C(=O)c2ccccc2Oc2ccccc2)CC1,-21.4,-14.0%,?,-2.2%,?,222.5%
CCOc1cc(C(=O)N[C@@H](C)C(=O)N2CCC3(CC2)NCCc2[nH]cnc23)cc(OCC)c1OCC,-2.3,4.8%,7.8%,1.4%,-8.9%,5.8%
COc1ccccc1CCNC(=O)Cc1ccc(NC(=O)N2CCSc3ncccc32)cc1,/,/,?,/,?,-8.4%
Cc1ccc(C)c(N2CCN(C(=O)c3ccc(Cn4c(=O)[nH]c5ccccc5c4=O)cc3)CC2)c1,-15.9,?,?,?,?,-16.8%
Cn1c(=O)c2c(nc(NCC3CCCC(CN)C3)n2Cc2ccc(Cl)cc2Cl)n(C)c1=O (configuration not stated),12.9,?,5.8µM*,-29.3%,4.61µM*,-10.3%
CCOC(=O)/C(=C\Nc1ccc(OC(F)(F)F)cc1)Sc1ncc(C(F)(F)F)cc1Cl,-12.4,8.8%,11.6µM*,-8.4%[9.24 µM],16.4µM*,0.0%
Cc1ccc2oc(=O)c3cc(C(=O)N(Cc4ccccc4)C(C)C)sc3c2c1,/,/,20.6µM*,/,18.4µM*,-14.7%
COc1ccccc1Cc1c(-c2cccc(Br)c2)nc2ccc(Br)cn12,11.8,?,?,?,?,?
